According to PubChem BioAssay (NCI):
Compounds without any hit were thinned out: in the full panel of roughly 79,000, 15% have a hit. No stated cut-off is given here; in the data, active means growth inhibition above about 70%; inactive means the rest.

Assays:
[1] = NCI Yeast Anticancer Drug Screen. Data for the rad50 strain (AID 155);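 further: 0% = growth of vehicle-only cultures of the same strain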; conditions: S. cerevisiae rad50 strain growth inhibition; at 50.0 µM; active compounds read high
Procedure, shortened: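 Inhibition values express reduced yeast growth in compound-treated cultures relative to vehicle-treated controls.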

[2] = NCI Yeast Anticancer Drug Screen. Data for the mec2-1 strain (AID 157); conditions: S. cerevisiae mec2-1 strain, at 50.0 µM, active compounds read high
Procedure, shortened: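 Readout is yeast growth inhibition, normalised to vehicle-treated controls, in the mec2-1 strain exposed to compound.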

[3] = NCI Yeast Anticancer Drug Screen. Data for the sgs1 mgt1 strain (AID 161);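 further: 0% = growth of cultures given vehicle only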; conditions: S. cerevisiae sgs1 mgt1 strain, at 50.0 µM, active compounds read high
Procedure, shortened: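 Compounds are added to genetically altered yeast, and growth is compared with cultures given vehicle alone to give percent inhibition.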

[4] = NCI Yeast Anticancer Drug Screen. Data for the cln2 rad14 strain (AID 165);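 further: 0% = growth equal to vehicle treated cultures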; conditions: S. cerevisiae cln2 rad14 strain, at 50.0 µM, active compounds read high
Procedure, shortened: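 Relative to vehicle controls, growth inhibition of compound-treated cln2 rad14 yeast was recorded.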

[5] = NCI Yeast Anticancer Drug Screen. Data for the bub3 strain (AID 167); conditions: S. cerevisiae bub3 mutant strain, at 50.0 µM, active compounds read high
Procedure, shortened: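 Steps: expose the mutant yeast strain to compound; grow alongside vehicle-treated cultures; measure growth; express inhibition against the vehicle cultures.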

[6] = NCI Yeast Anticancer Drug Screen. Data for the mlh1 rad18 strain (AID 175); conditions: S. cerevisiae mlh1 rad18 strain growth inhibition; at 50.0 µM; active compounds read high
Procedure, shortened: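 Test agents were incubated with a yeast strain of defined genotype (DNA damage repair defect). Inhibition of growth was derived by comparison with vehicle-exposed cultures.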

Measured: growth inhibition

CCCCCCCCCCCCCCCCC1CC(=O)OC1=O (stereo unspecified)
inactive: [1] -4.35% | [2] -12.2% | [3] 5.9% | [4] 4.3% | [5] -11.3% | [6] 4.55%

CCOC(=O)Nc1nn[nH]n1
inactive: [1] 7.75% | [2] 1.35% | [3] 32% | [4] 4.15% | [5] -4.95% | [6] 3.65%

OC(c1ccccn1)C(O)c1ccccn1 (stereo unspecified)
inactive: [1] -2.55% | [2] -4.45% | [3] -0.6% | [4] -9% | [5] -5.6% | [6] 3.2%

COc1ccc(C(=O)C(Br)C(Br)C(=O)O)cc1 (stereo unspecified)
inactive: [1] 24.6% | [2] 24.4% | [3] 6.35% | [4] -64.7% | [5] 5.45% | [6] 38.9%

COC(=O)c1ccc(NC(=O)CCl)cc1
inactive: [1] 44.8% | [2] 37% | [3] 50% | [4] 49% | [5] 32.7% | [6] 45.5%

CC(CC(=O)c1ccccc1)c1ccccc1 (stereo unspecified)
inactive: [1] -7.9% | [2] -18.4% | [3] -10.7% | [4] -13.7% | [5] -19.4% | [6] 10.2%

CC(=O)NC(N)=S
inactive: [1] 2.3% | [2] 3.75% | [3] -23.1% | [4] -3.05% | [5] -3.25% | [6] -7%

Nc1ccccc1SC(CC(=O)c1ccccc1)c1c(Cl)cccc1Cl (stereo unspecified)
inactive: [1] -11.5% | [2] -9.65% | [3] 2.1% | [4] 1.75% | [5] 2.85% | [6] 16.7%

CSC(=N\N=C\c1ccc(N(C)C)cc1)/N=C/N(C)C
inactive: [1] -4.3% | [2] -8.15% | [3] 6.05% | [4] 7.65% | [5] 18.6% | [6] 25.1%

CCOc1ccccc1/C=N/Nc1nc2ccccc2o1
inactive: [1] 30.6% | [2] 0.4% | [3] -2.8% | [4] -23.8% | [5] 6.85% | [6] 33.6%

O=C(Nc1cccc(NC(=O)Nc2cc(C(F)(F)F)ccc2Cl)c1)Nc1cc(C(F)(F)F)ccc1Cl
inactive: [1] 18.8% | [2] -15.8% | [3] 9.55% | [4] 19.4% | [5] 14.9% | [6] 11.7%

O=C(c1ccc(Cl)cc1)c1ccccc1Cl
inactive: [1] 37.9% | [2] -8.3% | [3] 41.3% | [4] -41.1% | [5] 25% | [6] 19%

COc1cc2cc(c1Cl)N(C)C(=O)C[C@H](OC(=O)[C@H](C)N(C)C(C)=O)[C@]1(C)O[C@H]1[C@H](C)[C@@H]1C[C@@](O)(NC(=O)O1)[C@H](OC)C=C/C=C(\C)C2
inactive: [1] 12.1% | [2] -11.4% | [3] 6.55% | [4] 14.1% | [5] 5.9% | [6] 25.3%

c1c(-c2cc(C3CC3)[nH]n2)n[nH]c1C1CC1
inactive: [1] -62% | [2] -0.25% | [3] -17.6% | [4] -16.4% | [5] 1.8% | [6] 2.35%

CNC(=O)c1ccccc1CC1(O)c2ccccc2Oc2ccccc21
inactive: [1] 0.4% | [2] -13.5% | [3] 9.05% | [4] 0.7% | [5] -9.25% | [6] -8.55%

O=C1Cc2ccccc2C(=O)O1
inactive: [1] 25.9% | [2] -16.5% | [3] 1.95% | [4] -22.1% | [5] -5.15% | [6] 15.6%

CC(=O)Nc1c(C)cc(C)cc1C
inactive: [1] 0.3% | [2] -0.35% | [3] -6.4% | [4] -11.8% | [5] 9.45% | [6] 0.1%

NC(=O)N/N=C\c1ccco1
inactive: [1] 26.1% | [2] -9.8% | [3] -13.3% | [4] -11.4% | [5] -14.3% | [6] 13.1%

CC(C)(C)c1cc(O)c(C(C)(C)C)cc1O
inactive: [1] 12.1% | [2] -0.05% | [3] 6.05% | [4] -1.85% | [5] 0.15% | [6] 11.2%

Oc1ccc(Cc2ccccc2)c2cccnc12
inactive: [1] -27.7% | [2] -8.6% | [3] -12.7% | [4] -19.4% | [5] -17.1% | [6] 34.6%

Cc1cc(=O)cc(C)n1-c1ccccc1
inactive: [1] 11.9% | [2] -5.75% | [3] -15.4% | [4] 0.25% | [5] 12.1% | [6] 19.2%
